Assay outcomes (PubChem BioAssay)
NALP3 yeast inh: inhibitors of NALP3 inflammasome in yeast | Yeast reconstituted NLRP3/ASC/caspase-1, beta-gal luminescence, 24 h | inhibition, % at 10 µM | 0.39% of 330,000 active;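 active means inhibition of 50% or more; inactive means inhibition below 50%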;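 further: plate controls were induced DMSO wells for no effect and uninduced yeast grown without galactose for full effect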
PfHsp90 set2: inhibits growth of yeast expressing Plasmodium falciparum Hsp90; S. cerevisiae expressing PfHsp90, BacTiter-Glo ATP, 48 h; yeast lacking PDR1 and PDR3 efflux regulators; inhibition, % at 9.4 µM; 0.32% of 310,000 active;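 active means every replicate shows inhibition above about 80%, whatever the replicate mean, limit read from the data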;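 further: 0% = DMSO neutral controls and 100% = 20 µM radicicol positive controls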
TIM10 inh: growth inhibitors of TIM10 yeast strain; 1.4% of 330,000 active; inhibition, % at 10 µM; S. cerevisiae TIM10 strain growth, BacTiter-Glo luminescence, 24 h;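 active means inhibition of 40% or more at the single tested concentration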;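 further: wild-type TIM10 isogenic control strain grown at permissive 25 °C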
tim23-1 inh: inhibits growth of tim23-1 mutant yeast; S. cerevisiae tim23-1 growth, BacTiter-Glo luminescence, 24 h; inhibition, % at 20 µM; 1.3% of 330,000 active; AID 463212;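 active means growth inhibition of the mutant yeast at or above 50%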;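 further: temperature-sensitive mutant grown at 25 °C; plate controls were DMSO-treated mutant yeast for no effect and medium wells lacking yeast for full effect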
tim10-1 inh: inhibits growth of tim10-1 mutant yeast | 2.2% of 330,000 active | AID 463190 | inhibition, % at 20 µM | S. cerevisiae tim10-1 ts strain growth, BacTiter-Glo, 24 h;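 active means inhibition of at least 40%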;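 further: mutant grown at 25 °C; 0% = DMSO wells with yeast and 100% = wells holding no yeast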
NALP1 inh: inhibitors of NALP1 inflammasome in yeast; S. cerevisiae NALP1/ASC/caspase-1 growth, X-gal OD620, 72 h; inhibition, % at 10 µM; 0.61% of 280,000 active; AID 2071; in the data active means inhibition mostly above about 24%, no sharp cut-off; inactive means mostly below about 32%
tim10-1 conf: confirmation of tim10-1 mutant yeast growth inhibitors; inhibition, % at 20 µM; 56% of 7,400 active; S. cerevisiae tim10-1 ts strain growth, BacTiter-Glo, 24 h; shares compounds with tim10-1 inh;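 active means inhibition of yeast growth at or above a set limit in either of two repeat tests at 20 µM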;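 further: tim10-1 mutant grown at permissive 25 °C to find synthetic lethal compounds; 0% = DMSO yeast wells and 100% = medium wells without yeast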
An asterisk follows results filed as active; . = no result shown. The list is not random: actives were taken first. Their share in the collection is about 4.2%.

SMILES | NALP3 yeast inh | PfHsp90 set2 | TIM10 inh | tim23-1 inh | tim10-1 inh | NALP1 inh | tim10-1 conf
O=C(N/N=C/c1ccc2c(c1)OCO2)c1ccc2c(c1)OCCO2 | 9 | 14 | 15 | 29 | -53 | 27 | .
CCC(C)(C)NC(=O)c1ccc2c(c1)OCCO2 | 9 | -11 | 15 | 3 | 15 | 9 | .
C=CCn1c(SCc2cccc(C#N)c2)nnc1-c1ccccc1O | -6 | 5 | 8 | 34 | 19 | 21 | .
Cc1sc2ncnc(N3CCN(C(=O)c4ccco4)CC3)c2c1C | 9 | -5 | -3 | 10 | 14 | -3 | .
CCOc1ccc(N2C(=O)/C(=C/c3ccccn3)SC2=S)cc1 | 9 | . | 15 | 7 | 6 | 0 | .
CCOc1ccc(-n2c(C)nc3cc(C(=O)NCCN4CCOCC4)ccc32)cc1 | -5 | . | -1 | 29 | -3 | -140 | .
Cc1ccc(-c2nc3ccccn3c2NCc2ccc3c(c2)OCO3)cc1 | 16 | 22 | 38 | 39 | 47* | 6 | 26
N#Cc1sc(NCc2ccccc2)nc1Cl | 4 | 21 | 11 | 40 | 41* | -7 | 22
O=[N+]([O-])c1ccc(C(=S)N2CCN(c3ccc(F)cc3)CC2)cc1 | -8 | -2 | 21 | 35 | 43* | 17 | 26
c1ccc(-c2csc3ncnc(-n4cnc5ccccc54)c23)cc1 | 5 | 5 | 23 | 36 | 42* | 7 | 32*
COc1ccc(/C=N/n2cnnc2)cc1Br | -5 | . | 15 | 14 | -2 | 17 | .
Cc1cc(Cl)ccc1OCC(=O)NNC(=O)CCOc1ccccc1 | 8 | 15 | -15 | -10 | -19 | . | .
O=C(COC(=O)C1CC2C=CC1C2)Nc1c(Br)cc([N+](=O)[O-])cc1Br (centres undefined) | 0 | . | 19 | 26 | 11 | . | .
CCOc1ccc(NC(=O)/C=C/c2ccccc2)c([N+](=O)[O-])c1 | 25 | -4 | -7 | 7 | 11 | 46 | .
O=C(C1CCCC1)N1CCC(CC2CC(c3cccc(Br)c3)=NO2)(C(=O)NCC2CCCCC2)CC1 (centres undefined) | 13 | -7 | -7 | 11 | -11 | 12 | .
Clc1cccc(CN2CCc3c([nH]c4ccccc34)C2)c1 | 8 | -9 | 35 | 25 | 45* | 28 | 44*
Cc1c(C(=O)OCC(=O)NCCN2C(=O)CSC2=O)cccc1[N+](=O)[O-] | 10 | 43 | 6 | 2 | -8 | . | .
Cc1ccnc(SCc2cc(=O)c(OC(=O)c3ccc(Br)o3)co2)n1 | 1 | 10 | 37 | 38 | 46* | 42 | 29*
Oc1ccc(-c2[nH]ncc2-c2ccc(Cl)cc2)c(O)c1 | 1 | . | -7 | 7 | -13 | -6 | .
CSCCC(=O)N1CCCC(CNC(=O)c2ccc(-c3ccccc3)cc2)C1 (centres undefined) | 11 | -10 | 23 | 33 | 40* | 17 | 28
Cc1ccc(C)c(N2CCN(C(=O)c3ccc(CS(=O)Cc4cccc(Cl)c4)o3)CC2)c1 (centres undefined) | 15 | -2 | 0 | 13 | 42* | -6 | -11
CC1CCN(c2oc(-c3ccc(F)cc3)nc2C#N)CC1 | 25 | -5 | -26 | 2 | 99* | 10 | -8
CCOC(=O)CC(=O)CSc1nc2sc(C)cc2c(=O)n1Cc1ccco1 | 0 | 15 | 25 | 37 | 45* | 20 | 19
Nc1n[nH]c(N)c1N=Nc1ccc2c(c1)OCO2 | 26 | -11 | 2 | -1 | -18 | 11 | .
O=C(COC(=O)c1ccc(O)cc1O)NC(=O)NCc1ccccc1 | 8 | 22 | 4 | 1 | -12 | . | .
SMILES | NALP3 yeast inh | PfHsp90 set2 | TIM10 inh | tim23-1 inh | tim10-1 inh | NALP1 inh | tim10-1 conf
O=C(CSc1nnc(COc2ccccc2)n1-c1ccccc1)c1ccccc1 | -5 | -15 | 0 | 26 | 40* | -1 | 14
CCOc1ccc(/C=C2/C(=O)N(c3ccc(OC)cc3)C(=S)N2CC(=O)OC)cc1OCC | 15 | -8 | 31 | 40 | 41* | 8 | 30
COC(=O)c1cc(Cl)cc(Cl)c1OS(=O)(=O)N(C)C | -16 | -3 | -3 | 24 | 41* | -10 | 10
COC(=O)C1=C(C)N(C)C(=S)N(C)C1c1cccc(Br)c1 (centres undefined) | 19 | 28 | 25 | 44 | 42* | 12 | 27
COC1CCN(C(=O)c2ccc3oc(C(C)C)nc3c2)CC1 | 12 | 28 | -6 | 11 | 16 | 3 | .
Cc1cc(C)nc(-n2nc(C)cc2Nc2ccccc2)n1 | 43 | -13 | 22 | 48 | 41* | 18 | 19
CCCCCCCCOC(=O)c1ccc(N)cc1 | 26 | -9 | 8 | 7 | 45* | -48 | 24
N#Cc1ccc(OCC(=O)NCC2COc3ccccc3O2)cc1 (centres undefined) | 14 | 8 | -6 | 10 | 0 | . | .
FC(F)(F)c1cccc(N2CCN(c3nnnn3-c3ccccc3)CC2)c1 | 10 | -13 | 13 | 26 | 43* | . | 14
Cc1cc(C)c(/C=C(\C#N)C(N)=S)c(C)c1 | 12 | -72 | 27 | 46 | 41* | 8 | 23
CC[C@@]1(C(=O)OC)N[C@H](CN(C)C(=O)Nc2ccc(OC)cc2)[C@@H]2C(=O)N(C)C(=O)[C@@H]21 | 6 | -1 | -5 | -10 | -9 | . | .
CC(C)Oc1ccc(C(CC(=O)NCc2ccco2)c2ccccc2)cc1 (centres undefined) | 1 | -11 | 19 | 20 | 40* | 6 | 11
C/C(=N\Nc1nc(C)cc(-c2ccccc2)n1)c1cccc(N)c1 | 21 | -8 | 15 | 36 | 20 | 0 | .
CCC(CO)Nc1nc2ccc(Cl)cc2c2ccccc12 (centres undefined) | 21 | 34 | 32 | 29 | 53* | 29 | 39*
Cc1cc(=O)n2[nH]c(Nc3cccc(Cl)c3)nc2n1 | 14 | 2 | 23 | 3 | 20 | . | .
COc1ccc(/C=N/Nc2cn[nH]c(=O)c2Cl)cc1 | -2 | 0 | 32 | 20 | 42* | 35 | 9
N/C(=N\OC(=O)CCCc1ccccc1)c1ccccc1 | 13 | -4 | 35 | 35 | 45* | 10 | 44*
CCSc1ccc2c(c1)N(CCCN1CCN(C)CC1)c1ccccc1S2 | 26 | 13 | 17 | 24 | 42* | . | 31*
COc1ccccc1C(=O)Nc1ccc(S(=O)(=O)N2CCCCC2)cc1 | 8 | 8 | 26 | 13 | 48* | 8 | 40*
Cc1cc(C)cc(N(C(C)C(=O)NCc2ccc3c(c2)OCO3)S(C)(=O)=O)c1 (centres undefined) | -1 | 14 | -1 | 11 | 14 | -4 | .
COc1cc(NC(=O)c2cccs2)ccc1NC(=O)Cc1ccccc1 | 13 | 15 | 17 | 49 | -16 | 22 | .
